Results from PubChem BioAssay AID2685 (National Center for Advancing Translational Sciences (NCATS), 2010).
The campaign covered roughly 320,000 compounds. About 2,100 (0.66%) were called active. About 53% were inconclusive and are not listed. The sample holds actives, similar compounds and a random draw of the others, so the mix is not that of the screen. Calls come from the whole dose curve; as a rule, active = well fitted inhibition curve with a large enough effect in the signal ratio, with a control signal flat (not every such curve was filed as active); inconclusive = small, poorly fitted or top-dose-only effect, or effect the other way, or a change in a side signal; inactive = flat fitted curve, though single readings scatter; the % refers to the signal ratio.

Assay: qHTS Assay for Lipid Storage Modulators in Drosophila S3 Cells;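 for cell number change: cells counted by Cell Tracker Red CMTPX staining in the red channel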; for lipid storage change, negative = inhibition: % is set by controls: 0 for no effect and ±100 for the full control effect
Details: BODIPY lipid droplet fluorescence, 18-24 h, cells fed with added oleic acid; cell number change: measured here: cell count max response; series mostly up to 46.1 µM; lipid storage change, negative = inhibition: at the top concentration
How it was run: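 Drosophila S3 cells got compounds at several concentrations plus oleic acid (400 uM solution). Laser-scanning cytometry with 488 nm excitation read lipid droplets at 500-530 nm and cells at 575-640 nm. Percent activity was relative to 20 uM Triacsin C.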
Potency is the fitted concentration of half-maximal effect.

Compound	lipid storage change, negative = inhibition	cell number change	Potency	outcome
O=C(Nc1cccc(NC(=O)c2cccc(F)c2)n1)c1cccc(F)c1	–	–	6.51 µM (active)	–
COc1ccc(CN2CCCCC2C)cc1C (stereo unspecified)	-3.51% (inactive)	16%	–	–
O=C(Nc1ccc(F)cc1)c1cccc(N2C(=O)C3C4C=CC(C4)C3C2=O)c1 (stereo unspecified)	-23.4% (inactive)	-17.9%	–	–
COc1ccc(Nc2nc(Cl)nc(Nc3ccc(OC)cc3OC)n2)c(OC)c1	-9.46% (inactive)	-11.9%	–	–
O=C(NC1CCCCC1)C(c1ccncc1)N(C(=O)Cc1cccs1)c1ccccc1 (stereo unspecified)	12.7% (inactive)	12.4%	–	–
CCNC(=S)NCc1ccc2[nH]c(C)cc2c1	-4.35% (inactive)	15.9%	–	–
CN(c1ccc(C(=O)N2CCCCCC2)cc1)S(=O)(=O)c1ccccc1	–	-9.4%	5.17 µM (active)	–
CCN(CC(=O)Nc1cccc(S(=O)(=O)N2CCOCC2)c1)Cc1ccccc1	-10.6% [at 0.0737 µM] (inactive)	–	–	–
CCC(=O)c1ccc(OCC(=O)OCC(=O)NC2CCCC2)cc1	7.81% [at 0.0737 µM] (inactive)	-7.74%	–	–
Cc1cccc(NC(=O)c2c(C)cc(=O)oc2C)n1	–	-10.1%	8.2 µM (active)	–
CN(CC(=O)OCC(N)=O)S(=O)(=O)c1ccc(Cl)cc1	11.6% (inactive)	-16.4%	–	–
CC(=O)NC(=S)Nc1ccc(NC(=S)NC(=O)/C=C/c2ccco2)cc1	8.43% (inactive)	15.8%	–	–
CN(C1CCCC1)C1CCN(C(=O)CNC(=O)/C=C/c2cccc(C(F)(F)F)c2)CC1	-1.31% (inactive)	8.56%	–	–
COc1ccc(C(=O)Nc2ccc(NC(C)=O)cc2)cc1S(=O)(=O)N1CCCCC1C (stereo unspecified)	-18.6% (inactive)	-5.58%	–	–
CC(=O)N(C)C1=C(N2CCOCC2)C(=O)c2ccccc2C1=O	-6.67% (inactive)	0.283%	–	–
CCN1C(=NCc2ccco2)N[C@@H](c2cccc(F)c2)C(C(=O)OC)=C1C	-18% (inactive)	16.3%	–	–
CC(=O)Nc1ccc(S(=O)(=O)N2CCN(CC3CC4C=CC3C4)CC2)cc1 (stereo unspecified)	4.11% (inactive)	5.59%	–	–
CCCN(CC1CC1)C(=O)COC(=O)c1[nH]c(C)c(C(=O)OCC)c1C	–	-17.3%	–	inactive
O=C(CN(Cc1ccccc1)S(=O)(=O)c1ccccc1)N/N=C/c1ccc([N+](=O)[O-])cc1	13.5% (inactive)	-4.65%	–	–
O=C(O)c1cccc(Nc2ncnc3ccccc23)c1	–	-4.45%	25.9 µM (active)	–
COc1ccc(CCNC(=O)C2CC(c3ccccc3[N+](=O)[O-])=NO2)cc1 (stereo unspecified)	5.21% (inactive)	17.6%	–	–
CN(C)CCN(C(=O)c1ccc(C(=O)c2ccccc2)cc1)c1nc2cc3c(cc2s1)OCO3	18.9% (inactive)	29%	–	–
O=C(Nc1ccc(F)cc1)c1ccc(CN2CCc3ccccc3C2)cc1	–	-4.53%	5.17 µM (active)	–
Cc1ccc(S(=O)(=O)CNC(=O)c2ccccc2)cc1	22.6% (inactive)	10%	–	–
